Many of the other results were omitted from the sample, so hits are more common in it than they were.
CBX7 AlphaScr: inhibitors of human CBX7 binding to H3K27me3 peptide | AlphaScreen His6-CBX7 / biotin-H3K27me3 peptide binding; hits give low values | normalised signal (fraction of DMSO) (concentration not given with the values) | actives 1.1% (n = 66,000) | AID 1224903; in the data active means normalised signal below about 0.5
Target sequence (O95931 whole entry, looked up): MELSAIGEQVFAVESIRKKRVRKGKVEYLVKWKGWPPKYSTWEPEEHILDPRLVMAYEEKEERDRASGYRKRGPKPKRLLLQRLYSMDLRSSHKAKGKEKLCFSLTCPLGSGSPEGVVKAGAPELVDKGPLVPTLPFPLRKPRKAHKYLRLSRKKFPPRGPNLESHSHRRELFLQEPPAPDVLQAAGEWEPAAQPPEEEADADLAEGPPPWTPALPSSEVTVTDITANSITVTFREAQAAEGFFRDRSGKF
Numbers stand for hits; – = inactive.

SMILES	CBX7 AlphaScr
Cc1ccc(C)c(CN2C(=O)C(C)N=C(c3ccccc3)c3ccccc32)c1 (stereo not given)	–
COc1ccc2[nH]c(C)c(CCNCc3cccc(OC)c3OC)c2c1	–
CCOc1cc2c(cc1OCC)-n1cccc1C(c1cccc(C(F)(F)F)c1)NC2 (stereo not given)	–
O=C(CN1C(=O)CN=C(c2ccccc2)c2ccccc21)NCCc1ccccc1	–
O=C(CN1CC(c2ccccc2)CC1=O)Nc1ccc(F)c(Cl)c1 (stereo not given)	–
COc1ccc2[nH]c(C)c(CCNCc3cccc(F)c3)c2c1	–
Cc1ccccc1-n1nnnc1C1(NCCc2c(C)[nH]c3ccccc23)CCCCC1	0.49
Cc1ccc(-n2nnnc2C2(NCCc3c(C)[nH]c4c(Cl)c(Cl)ccc34)CCCCC2)cc1	–
COc1ccc(-n2nnnc2C2(NCCc3c(C)[nH]c4c(Cl)ccc(Cl)c34)CCCCC2)cc1	–
COc1ccc2[nH]c(C)c(CCNCc3ccc(F)cc3F)c2c1	–
COc1ccc2[nH]c(C)c(CCNCc3ccc(F)cc3)c2c1	–
COc1cc(NC(=O)CN2C(=O)CN=C(c3ccccc3)c3cc(Cl)ccc32)cc(OC)c1	–
COc1ccc(F)c(CNCCc2c(C)[nH]c3ccc(OC)cc23)c1	0.373
O=C1CSC(c2ccc(Cl)cc2)c2c(-c3ccccc3)nn(-c3ccccc3)c2N1 (stereo not given)	–
COc1ccc2[nH]c(C)c(CCNCc3nc[nH]c3C)c2c1	0.00746
COc1ccc(CNCCc2c(C)[nH]c3ccc(OC)cc23)c(F)c1	–
COc1ccc2[nH]c(C)c(CCNCc3ncc[nH]3)c2c1	0.176
COc1ccc(OC)c(CNCCc2c(C)[nH]c3ccc(OC)cc23)c1	–
CCOc1ccccc1CN(CCc1ccc2c(c1)OCO2)Cc1ccc(F)c(F)c1	0.471
CCOC(=O)C1(c2ccccc2)CCN(CCC(=O)Nc2ccc(OC(F)(F)F)cc2)CC1	–
CCCCc1ncc(CNCCc2c(C)[nH]c3ccc(OC)cc23)[nH]1	–
CCCCCCCCCCn1c(C)c(C(=O)OCC)c2cc(O)ccc21	–
O=C(Nc1ccc(Br)cc1C(=O)c1ccccc1Cl)c1cccc(C(F)(F)F)c1	–
CC1N=C(c2ccccc2F)c2cc(Cl)ccc2N(Cc2cc(=O)n3ccccc3n2)C1=O (stereo not given)	–
O=C(Nc1ccc(Br)cc1C(=O)c1ccccc1Cl)c1cccc(Oc2ccccc2)c1	–

Bioassay records (PubChem)
